# High-throughput results deposited in PubChem BioAssay by several laboratories.
# Hits are enriched below; roughly 2.7% of the tested compounds scored in any of these assays.
# CHT PAM: allosterically activates the human high affinity choline transporter. Q9GZV3. CHT-expressing cells, membrane potential dye, choline EC20; stronger effect = higher value; LV-AA mutant CHT in HEK293 cells. B-score at 10 µM. 310,000 tested, 0.49% active. AID 488977;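 active = initial fluorescence not abnormally high and integrated response B-score, plate-corrected, over 3 SD above library mean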
# IDE inh: inhibits human insulin-degrading enzyme in HEK cells; P14735; FAbetaB cleavage, fluorescence polarization; inhibition, % at 5.59 µM; 320,000 tested, 0.41% active;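 active = percent inhibition above the average of all tested compounds plus 3 SD, set per screening campaign, cut at about 16% in these data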;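 note: IDE supplied by intact live HEK cells; FP after avidin binding of uncleaved biotin substrate so inhibition keeps polarization high; 0% = DMSO wells and 100% = 60 µM reference IDE inhibitor Ii1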
# CHT block: inhibits the human high affinity choline transporter. Q9GZV3. CHT-expressing cells, membrane potential dye, choline response; stronger effect = lower value. B-score at 10 µM. 310,000 tested, 0.86% active. AID 488975;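 active = B-score over 3 SD under the library average, and starting fluorescence ratio not unusually high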;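 note: choline stimulus applied at its EC90 after an EC20 pre-addition; B-score computed on integrated fluorescence ratio after choline addition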
# TMEM16A act: activates or potentiates the mouse TMEM16A chloride channel | AID 623877 | 340,000 tested, 0.3% active | HEK293 TMEM16A/YFP-H148Q/I152L, iodide quench fluorescence; stronger effect = lower value | B-score at 10 µM | Q8BHY3;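 active = fluorescence-ratio B-score plate-corrected deviation score at least 3 library SD below zero, with starting fluorescence score within 5 deviations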;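 note: channel opened by trigger with iodide after compound preincubation; score built on the fluorescence ratio of max minus min over baseline; more negative score means more quench and so TMEM16A activation or potentiation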
# Target sequence (Q8BHY3 whole entry, looked up): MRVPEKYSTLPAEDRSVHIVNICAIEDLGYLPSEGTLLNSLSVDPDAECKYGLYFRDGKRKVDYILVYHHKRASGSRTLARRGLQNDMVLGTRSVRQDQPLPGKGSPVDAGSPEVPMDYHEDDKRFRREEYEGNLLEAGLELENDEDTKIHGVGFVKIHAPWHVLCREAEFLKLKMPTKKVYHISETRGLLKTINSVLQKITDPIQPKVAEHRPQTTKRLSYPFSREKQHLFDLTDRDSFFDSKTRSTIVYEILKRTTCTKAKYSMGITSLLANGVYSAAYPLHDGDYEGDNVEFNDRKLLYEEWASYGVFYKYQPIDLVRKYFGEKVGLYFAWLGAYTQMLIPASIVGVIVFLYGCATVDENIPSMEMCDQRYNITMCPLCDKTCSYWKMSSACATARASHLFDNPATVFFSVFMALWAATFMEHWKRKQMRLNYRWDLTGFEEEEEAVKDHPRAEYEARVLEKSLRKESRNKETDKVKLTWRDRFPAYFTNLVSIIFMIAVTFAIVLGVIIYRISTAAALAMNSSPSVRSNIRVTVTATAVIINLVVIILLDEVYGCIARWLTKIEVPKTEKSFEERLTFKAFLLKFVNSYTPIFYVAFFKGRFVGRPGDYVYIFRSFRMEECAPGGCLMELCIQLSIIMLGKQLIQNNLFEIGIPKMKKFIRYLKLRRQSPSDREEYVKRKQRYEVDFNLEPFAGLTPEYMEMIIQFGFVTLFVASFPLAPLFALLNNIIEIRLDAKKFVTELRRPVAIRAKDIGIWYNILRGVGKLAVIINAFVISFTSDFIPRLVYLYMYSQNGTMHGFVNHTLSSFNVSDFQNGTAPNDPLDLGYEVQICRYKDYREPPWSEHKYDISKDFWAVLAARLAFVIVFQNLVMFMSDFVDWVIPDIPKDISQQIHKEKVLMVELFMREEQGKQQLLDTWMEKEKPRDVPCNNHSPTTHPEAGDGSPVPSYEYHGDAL
# IDE act: activators of human insulin-degrading enzyme in cells. P14735. HEK cells, FAbeta-B cleavage, fluorescence polarization; 0% vehicle, 100% cell-free pure enzyme wells. activation, % at 5.96 µM. 340,000 tested, 0.073% active. AID 493087;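 active = activation above the mean of all tested compounds plus 3 SD, set per screening campaign, cut at about 17% in these data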
# ANO1 block: mouse TMEM16A channel inhibition, primary screen. Q8BHY3. HEK293 TMEM16A/YFP iodide influx fluorescence, ionomycin. normalized B-score (activity score, 25-100; higher = stronger inhibition) at 10 µM. 310,000 tested, 1.2% active. AID 588511;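 active = ratio plate-corrected score three or more library SD toward inhibition, starting fluorescence score within five deviations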;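 note: score derived from kinetic fluorescence span divided by baseline fluorescence per well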
# TMEM16A reconf: re-confirmation of mouse TMEM16A chloride channel inhibitors. AID 652189. 2,300 tested, 39% active. inhibition, % at 10 µM. shares compounds with ANO1 block. HEK293 TMEM16A/YFP-H148Q, iodide quench fluorescence; ionomycin added to raise cell calcium;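 active = mean duplicate percent inhibition, scaled so buffer wells are 0 and the reference blocker 100, over three buffer SD above buffer mean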
# HEK293 Ca mobil: alters calcium mobilization in TMEM16A HEK293 cells, counter-screen. shares compounds with ANO1 block. AID 652231. TMEM16A/YFP HEK293, Fluo4 calcium mobilization. 2,300 tested, 2% active. calcium response (% of ionomycin), % at 10 µM;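 active = duplicate-averaged calcium signal over 20% of the ionomycin maximum, relative to buffer baseline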;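 note: each well's signal is peak minus trough fluorescence divided by its pre-addition baseline; 0% = buffer wells and 100% = ionomycin wells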
# YFP-HEK293 quench: parental YFP-HEK293 iodide quench counter-screen activity | YFP ratio F(max-min)/F0 at 10 µM | ionomycin | 2,300 tested, under 10 active | shares compounds with ANO1 block | AID 652233;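 active = yellow fluorescent protein signal ratio exceeding the buffer control mean by over 5 SD of those controls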;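 note: ratio is mean of duplicate wells from kinetic YFP trace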
# ClC-1 rat inh: selectivity of TMEM16A inhibitors: inhibition of rat ClC-1 chloride channel. AID 652236. shares compounds with ANO1 block. ratio percent, % at 10 µM. 2,300 tested, under 10 active. CHO ClC-1-YFP, iodide influx fluorescence quench; iodide control reads 0, buffer control 100;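 active = duplicate-mean ratio percent above the mean of iodide-only control wells, which defines zero, plus 5 of their SD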;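 note: higher percent means stronger block of ClC-1 iodide influx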
# The depositor's hits bear a star; i = inactive; / = not tested or not shown; ! = a repeat was not active.
SMILES,CHT PAM,IDE inh,CHT block,TMEM16A act,IDE act,ANO1 block,TMEM16A reconf,HEK293 Ca mobil,YFP-HEK293 quench,ClC-1 rat inh
COc1ccc(CCC(=O)NNC(=O)c2ccccn2)cc1OC,/,/,/,i,3,/,/,/,/,/
CCN(CC)CCCCOc1ccccc1OC,i,-2,i,i,0,100*,i,i,-1.1,-12
CC(C)(C)NC(=O)Cn1c(SCC(N)=O)nc2ccccc21,i,4,i,i,2,100*,i,i,-1.1,-8
NS(=O)(=O)c1cc2c(cc1Cl)NC(Cc1ccccc1)NS2(=O)=O (centres undefined),i,0,i,i,4,i,i,i,-0.92,-10
COc1ccc(NC(=O)C2CCN(S(=O)(=O)c3cccc4nonc34)CC2)cc1OC,i,5,i,i,3,i,/,/,/,/
Cc1cccc2sc(NNC(=O)c3ccc(S(=O)(=O)N4CC(C)CC(C)C4)cc3)nc12 (centres undefined),i,-4,i,i,-6,25*,26%*,i,-0.97,-9
O=S(=O)(c1ccccc1)N1CCN=C1SCc1ccc(Cl)cc1,i,1,i,i,2,25*,i,i,-0.89,-11
Cc1cccc(NC(=O)COc2coc(CN3CCN(c4ccccc4)CC3)cc2=O)c1,i,-2,i,i,2,i,/,/,/,/
CS(=O)(=O)N1CCc2cc(-c3csc(NC(=O)Cc4cccs4)n3)ccc21,i,4,i,i,1,25*,31%*,i,-0.89,-5
CCCc1[nH]nc2c1C(C1CCCCC1)C(C#N)=C(N)O2 (centres undefined),i,-4,i,i,-4,i,/,/,/,/
Oc1c(C=Nc2ccccc2)sc2ccccc12,i,-1,i,i,-13,i,/,/,/,/
CC(C)(CNS(=O)(=O)c1ccc2c(c1)OCCO2)N1CCOCC1,i,-6,i,i,4,i,/,/,/,/
O=C(Nc1cccc(C(F)(F)F)c1)c1cc[n+]([O-])cc1,i,2,i,i,2,100*,i,i,-1.2,-9
Cc1oc(-c2cc(F)ccc2F)nc1CN1CCN(c2ncnc3ccccc23)CC1,i,6,i,i,0,100*,20%*,i,-1.1,-19
COc1ccc(-c2cc(C(=O)NC3CCCC3)c3ccccc3n2)cc1,i,-4,i,i,4,i,/,/,/,/
O=C(Nc1ccc(Nc2ccncc2)cc1)c1ccc(Nc2ccnc3ccc([N+](=O)[O-])cc23)cc1[N+](=O)[O-],i,8,i,i,-4,25*,i,i,-0.99,-4
O=S(=O)(NCC(c1ccco1)N1CCc2ccccc2C1)c1ccc(Br)cc1 (centres undefined),i,9,i,i,4,25*,i,i,-0.82,-5
COc1cccc(C(=O)/C(C#N)=N/Nc2cccc(-c3ccnc(C)n3)c2)c1,i,0,i,i,-1,100*,i,i,-1,-6
CCOC(=O)C1=C(C)OC(N)=C(C#N)C1c1ccsc1 (centres undefined),i,2,i,i,1,i,/,/,/,/
CCc1nnc2sc(-c3ccc(NC(=O)CSc4ccc(Cl)cc4)cc3)nn12,i,9,i,i,-3,i,i,i,-1.1,0
CN(c1cccc(Cl)c1)S(=O)(=O)c1cccc(C(=O)NN2CCOCC2)c1,/,4,/,i,4,/,/,/,/,/
Cc1ccc(-c2ccccc2NC(=O)CCl)o1,i,5,i,i,1,i,/,/,/,/
O=C(NC1=NCCS1)c1ccc(Cl)c(S(=O)(=O)N2CCCC2)c1,i,-4,i,i,-5,25*,i,i,-0.98,-6
CCOc1cc(C(=S)N2CCOCC2)ccc1OC(=O)c1ccc(C)cc1,i,8,i,i,3,25*,i,i,-0.93,-10
O=[N+]([O-])c1ccc(-c2nnc(-c3ccccc3)c(N3CCOCC3)n2)cc1,i,7,i,i,-2,i,i,i,-1.2,-14
SMILES,CHT PAM,IDE inh,CHT block,TMEM16A act,IDE act,ANO1 block,TMEM16A reconf,HEK293 Ca mobil,YFP-HEK293 quench,ClC-1 rat inh
Cc1ccc(C(=O)N2CCCC(C(=O)c3ccc(Oc4ccccc4)cc3)C2)cn1 (centres undefined),i,11,i,i,-2,100*,29%*,i,-0.89,-10
Cc1ccc(NC(=O)C2=CCN(S(=O)(=O)c3ccc(F)cc3)CC2)c(C)c1,i,4,i,i,-1,100*,i,i,-0.91,0
COc1ccc(C2CC(c3ccccc3)=NN2S(=O)(=O)c2ccccc2)cc1 (centres undefined),i,4,i,i,6,i,55%*,i,-0.84,2
Cc1ccc(C(=O)N2c3ccccc3N(Cc3ccccc3)C(=O)C2(C)C)cc1,i,0,i,i,4,100*,24%*,i,-0.97,-10
O=C(CSc1nc2ccccc2c(=O)n1CC1CCCO1)NCC1CCCO1 (centres undefined),i,0,i,i,-3,100*,i,i,-1.2,-8
O=C(CCl)Nc1cc(S(=O)(=O)N2CCCCCC2)ccc1Cl,i,-4,i,i,7,i,/,/,/,/
O=C(Cc1cccs1)Nc1nc(-c2ccccc2)cs1,i,11,i,i,-6,i,/,/,/,/
COc1cccc(CN2C(=O)C(C)N(C(=O)c3ccccc3)c3ccccc32)c1 (centres undefined),i,-1,i,i,2,25*,17%*,i,-0.86,-14
Cc1ccc(O)c(-c2cc(C(=O)Nc3ccc(S(=O)(=O)N4CC(C)OC(C)C4)cc3)[nH]n2)c1 (centres undefined),i,4,i,i,-5,i,/,/,/,/
O=C(Nc1cccc(O)c1)c1ccc(C(F)(F)F)cc1,i,0,i,i,4,i,/,/,/,/
Cc1ccc(NC(=O)CCc2nnc3ccc(N4CCC(C)CC4)nn23)nc1,i,2,i,i,3,i,/,/,/,/
